# Measured values reported in PubChem BioAssay AID686978 (National Center for Advancing Translational Sciences (NCATS), 2013).
# Several values for one entry are separate records, joined by “and”; a condition that tells them apart may be missing. Equal values may be shown once. In all, about 420,000 compounds went through this assay and about 64,000 (15%) were called active. Another 27% or so got no clear call; they are omitted. A selection follows. A number with no mark means an inactive call. Calls follow the shape of the dose curve; as a rule, active = well fitted inhibition curve with a large enough effect; inconclusive = small, poorly fitted or top-dose-only effect; inactive = flat fitted curve, though single readings scatter.
# Assay: qHTS for Inhibitors of human tyrosyl-DNA phosphodiesterase 1 (TDP1): qHTS in cells in absence of CPT; also: nearly all actives have a fitted effect of over 55% in size
# Settings: DT40 Tdp1-/- hTDP1 cells, no CPT, ATP luminescence, 48 h; activity change, negative = growth inhibition: at 46.2 µM (top of the series)
# Outline: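 Camptothecin absent (DMSO only). Human TDP1-complemented DT40 knockout cells, 400 cells/well, 37 °C for minimum 48 hr; ATP measured via CellTiter-Glo, 30 min dark incubation, luminescence.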
# % is scaled to controls: 0 for no effect and ±100 for the full control effect; potency is read from the fitted curve at half-maximal effect.
SMILES,"activity change, negative = growth inhibition [%]",Potency
CC(C)(C)OC(=O)N(Cc1ccco1)S(=O)(=O)c1ccccc1Br,3,–
Cc1cccc(-n2cc(CN3CCN(C(=O)c4ncn[nH]4)CC3)c(-c3cccc(F)c3)n2)c1,-1.1,–
CCCOc1ccc(C(=O)NCCc2ccccc2)cc1,-5.72,–
CCOC(=O)CC1(NC(=O)c2cc(COc3cncc(Cl)c3)on2)CCCCC1,–,20.6 µM (active)
COc1cc(NC(=O)CSc2nc3nc(C)c(Cc4ccc(C)cc4)c(C)n3n2)cc(OC)c1OC,–,10.3 µM (active)
Cc1ccc2cccc(S(=O)(=O)N3CCN(c4ccccc4F)CC3)c2n1,-22.5,–
Cc1cnc(NC(=O)CSc2c(Cl)cccc2Cl)s1,–,13 µM (active)
Cc1ccc(-n2c(C)cc(C(=O)CN3C(=O)C(=O)N(C4CCCC4)C3=O)c2C)cc1,–,25.9 µM (active)
CCOC(=O)CNC(=O)/C(=C\c1ccc(F)cc1)NC(=O)c1ccccc1,-0.762,–
CCOC(=O)N1CCN(C(=O)COc2ccc(Br)cc2)CC1,-25.8,–
O=C(Cn1cnc2c(nnn2-c2ccccc2)c1=O)N1CCC(Cc2ccccc2)CC1,–,20.6 µM (active)
CCCCCC(=O)N1C[C@H](O)[C@@H](n2cc(COC(=O)c3ccccc3)nn2)C[C@@H]1c1ccc(C)cc1,–,0.82 µM (active)
CC(NC(=O)COC(=O)CCC(=O)c1ccc(Cl)cc1)c1ccccc1 (centres undefined),-27,–
O=C(NCCN1CCOCC1)[C@H](Cc1ccccc1)N1C(=O)c2ccccc2C1=O,-28.8,–
COc1ccc(NC(=S)N2CCCC(CO)C2)c(OC)c1 (centres undefined),1.5,–
O=C(Nc1ccccc1C(=O)N1CCOCC1)c1ccc(Cl)cc1,4.37,–
CCCCCCCCCCCC(=O)O,-27.7,–
Cc1nn(C)c(C)c1CN(C(=O)CCc1nnc(Cc2c[nH]c3ccccc23)o1)C(C)C,–,16.4 µM (active)
Cc1occc1C(=O)NC1CCCN(Cc2ccc(CC(C)C)cc2)C1 (centres undefined),–,20.6 µM (active)
COc1ccc(-c2cc(C(=O)N(C)Cc3ccc(OC)c(OC)c3OC)c3ccccc3n2)cc1OC,–,18.4 µM (active)
COc1ccc(C2C(C#N)=C(N)N(c3ncn[nH]3)C3=C2C(=O)CCC3)cc1 (centres undefined),-0.937,–
Cc1ccc(NS(=O)(=O)c2ccc(C(C)(C)C)cc2)cn1,3.16,–
CC(OC(=O)c1cccc(S(=O)(=O)N2CCOCC2)c1)C(=O)NCC1CCCCC1 (centres undefined),2.27,–
CCCC(=O)N1CCC1(C)C(=O)NS(=O)(=O)c1ccc(Cl)cc1 (centres undefined),-1.28,–
COc1ccc(NC(=O)N(C)C[C@H]2Oc3ncc(C#C[C@@H](C)O)cc3C(=O)N([C@H](C)CO)C[C@H]2C)cc1,5.91,–
S=c1[nH]nc(-c2cccs2)n1/N=C/c1cccs1,-2.22,–

SMILES,"activity change, negative = growth inhibition [%]",Potency
NC(=NC(=O)c1ccccc1)C1=C(O)CCC1=O,–,inactive
COc1cc(NC(=O)c2[nH]cnc2C(N)=O)cc(C(=O)Nc2cccc(C(F)(F)F)c2)c1,–,18.4 µM (active)
COc1ccc(C(=O)CN2C(=O)NC(C)(c3ccc(C)cc3)C2=O)cc1OC (centres undefined),-4.31,–
O=c1[nH]c(NCCO)nnc1Cc1ccc(Cl)cc1,-10.1,–
Cc1cc(/C=N/Nc2ccc([N+](=O)[O-])cn2)c(C)n1-c1cccc(C(=O)O)c1,13.9,–
COc1cc(OC)cc(-c2nc(=S)n3ccsc3n2)c1,-0.435,–
COc1cccc(NC(=O)c2ccccc2SC)c1,1.33,–
CCc1ccc(N2CC(C(=O)Nc3ccc(S(=O)(=O)Nc4nccs4)cc3)CC2=O)cc1 (centres undefined),-3.73,–
Cc1cc(NC(C)C)n2c(nc3ccccc32)c1C#N,-24.2,–
COC(=O)[C@@H]1C[C@H]2CC[C@H](O)C[C@H]2N1Cc1ccc(N2CCN(C)CC2)cc1,9.08,–
Cc1nc2ccc(S(=O)(=O)NCC(=O)NCCN3CCCCC3C)cc2s1 (centres undefined),-8.89,–
Cc1c(NC(=O)COC(=O)/C=C/c2cccc(F)c2)c(=O)n(-c2ccccc2)n1C,-19.5,–
Cc1nc2nc(SCC(=O)NCc3ccco3)nn2c(C)c1Cc1ccccc1,–,inactive
CN1CCN(C2=NCCO2)CC1,-3.09,–
CCc1ccc(NC(=O)Cn2ncn3c(cc4ccccc43)c2=O)cc1,-18.2,–
CN(CCc1ccccn1)C(=O)c1ccc(OC2CCN(Cc3ccccn3)CC2)cc1,-9.13,–
CCn1c(SCC(=O)NC2=NCCS2)nnc1C(C)NC(=O)c1ccccc1F (centres undefined),-2.37,–
CC(C)c1nc(-c2ccccn2)no1,-11.4,–
CCCCNC(=O)C1(O)c2ccccc2NC(=O)N1c1ccc(Cl)cc1 (centres undefined),0.754,–
O=c1c2ccccc2nc2n1C(CSc1ccc(Cl)cc1)CN2 (centres undefined),-10,–
Cc1[nH]c(C)c(S(=O)(=O)N2CCC(C)CC2)c1C(=O)N1CCCC1,3.3,–
COc1ccc(N2CCC(N3CCN(C)C(CCO)C3)CC2)cc1 (centres undefined),25.1,–
CCOC(=O)[C@H]1[C@H]2COc3ccc(Br)cc3[C@@H]2N2C(=O)CN(C)C(=O)[C@@]12C,-2.51,–
CCn1c(O)c2ccc(C(=O)N=NC(=O)c3cccnc3)cc2c1O,-4.25,–
CCOC(=O)c1cccc(NS(=O)(=O)c2cn(C)c(C)n2)c1,-22.6,–
CC(=O)C1C(c2ccc(Cl)cc2)NC(=O)NC1(O)C(F)(F)F (centres undefined),3.1,–

SMILES,"activity change, negative = growth inhibition [%]",Potency
CC(=O)N1CCc2ccc(N)cc21,-7.03,–
COc1cc(NS(=O)(=O)c2ccc(NC(=O)c3ccc(S(=O)(=O)N4CCCCC4)cc3)cc2)ncn1,-8.32,–
O=S(=O)(NC1CCCC1)c1ccc(-n2cnnn2)cc1,-14.2,–
CN1CCN(C(=O)Cn2c(C(F)(F)F)nc3ccccc32)CC1,-1.67,–
Cc1ccnc(NS(=O)(=O)c2ccc(NC(=O)c3oc4ccccc4c3C)cc2)n1,0.414,–
COC(=O)C1=CN(c2c(C)cc(C)cc2C)C(N)=C(C#N)C1c1cccc(F)c1 (centres undefined),–,14.6 µM (active)
Cc1nc2sc(C)c(C)n2c(=O)c1S(=O)(=O)NCCc1ccc(Cl)cc1,-8.23,–
O=C(NCc1ccccn1)c1cc(-c2ccccc2Cl)on1,-4.58,–
CC(=O)c1ccc(-c2cnc3c(NC=O)cc(-c4cccc(NS(C)(=O)=O)c4)cn23)cc1,–,20.6 µM (active)
CCOc1ccc(S(=O)(=O)Nc2nc3cc(OC)ccc3s2)cc1,4.1,–
O=C(Nc1ccon1)c1nc[nH]c1C(=O)NCc1ccccc1,-23.3,–
O=c1c(-c2cccs2)nc2cnc(Oc3ccccc3)nc2n1-c1ccccc1,-6.07,–
CCn1c(SCC(=O)NC2CC2)nnc1-c1ccncc1,14,–
O=C(Nc1ccc2nc(SCC(=O)N3CCc4ccccc43)sc2c1)c1ccccc1F,-22,–
COc1ccc(/C=C(\C#N)C(=O)OCC(=O)N(C)C2CCS(=O)(=O)C2)cc1 (centres undefined),6.36,–
Cc1cccc(N2CCN(C(c3ccccc3)c3nnnn3CC3CCCO3)CC2)c1C (centres undefined),–,11.6 µM (active)
COc1ccc(/C=N/Nc2nc3ccccc3o2)cc1OC,8.23,–
O=c1[nH]c2ccccc2n2c(-c3ccccc3)nnc12,–,18.4 µM (active) and 11.2 µM (active)
COc1ccc(C2(O)C(=O)Nc3ccccc32)cc1 (centres undefined),-6.73,–
COc1ccc(C(=O)C2CCCN(C(=O)c3ccc(OC)o3)C2)c(C)c1 (centres undefined),–,16.4 µM (active)
Cc1ccc(S(=O)(=O)Nc2nc(N)n(-c3ccccc3)n2)cc1,-9.97,–
CN1CCN(C(=O)C2C3C=CC(C3)C2C(=O)O)CC1 (centres undefined),-1.9,–
O=C1CCCc2nn(-c3ccccc3)nc21,-6.94,–
COc1ccc(CCC(=O)c2c(O)cc(OC3OC(CO)C(O)C(O)C3O[C@@H]3OC(C)C(O)C(O)C3O)cc2O)cc1O (some centres undefined),-8.37,–
O=C(C[n+]1ccccc1)N/N=C/c1ccc(O)cc1,-28.4,–
CCc1ccccc1NC(=O)CN1CCN(C(=O)c2cc(C3CC3)nn2-c2ccccc2)CC1,–,23.1 µM (active)

SMILES,"activity change, negative = growth inhibition [%]",Potency
Cc1nc(-c2ccc(F)cc2)c(CC(=O)N(C)CC(=O)Nc2c(C)cccc2C)s1,-0.693,–
O=S(=O)(O)c1nc2ccccc2n1Cc1ccc(Cl)cc1Cl,-26.9,–
OC(COc1ccc(CN2CCSCC2)cc1)CN1CCCCC1 (centres undefined),-22.4,–
Cc1ccc(NC(=O)CSCC(=O)Nc2sccc2C#N)cc1,1.64,–
CC(=O)c1ccc(N2CCN(S(=O)(=O)c3c(C)[nH]c(=O)[nH]c3=O)CC2)cc1,-2.01,–
CC(C)CC(=O)N1CCC(O)(CS(=O)(=O)Cc2ccccc2)CC1,5.44,–
CCOc1ccc(C(=O)N2CCN(CCc3ccccn3)CC2)cc1,-26.6,–
COC(=O)c1ccc(NC(=O)c2cc(Cl)ccc2OC)cc1,16.5,–
Cc1cc2cc(CNC(=O)c3cccs3)ccc2[nH]1,-9.84,–
CCS(=O)(=O)c1ccc(-c2cccc(NC(=O)c3ccc(Br)o3)c2)nn1,-16.7,–
CCOC(=O)c1ccc(-n2c(C)nc3c(cnn3-c3ccccc3C)c2=O)cc1,-27.8,–
COc1cccc(C(CC(=O)NCCN2CCOCC2)NS(=O)(=O)c2ccc(C)cc2)c1OC (centres undefined),10.7,–
COc1ccc(-c2cc(C(F)(F)F)nc(S(C)(=O)=O)n2)cc1OC,–,5.17 µM (active)
COc1ccccc1NC(=O)c1oc2ccccc2c1NC(=O)COc1ccccc1OC,-16.2,–
O=C(Nc1ccccc1C(F)(F)F)c1nc(S(=O)(=O)Cc2ccccc2F)ncc1Cl,–,0.708 µM (active)
C[C@H]1CN([C@@H](C)CO)C(=O)CCCn2nncc2CO[C@@H]1CN(C)Cc1ccc(Oc2ccccc2)cc1,–,18.4 µM (active)
COCC1CCN(C(=O)c2ccc3oc(Cc4ccccc4)nc3c2)C1 (centres undefined),5.22,–
O=C(O)c1cc(S(=O)(=O)N(Cc2ccccc2)c2cccc(C(F)(F)F)c2)ccc1Cl,3.29,–
CCOC(=O)c1oc2c(CN3CCN(C)CC3)c(O)ccc2c(=O)c1-c1ccc(Br)cc1,-6.83,–
Cc1onc(C(=O)NN)c1-c1csc(COc2ccccc2)n1,-4.22,–
CS(=O)(=O)n1nc(-c2ccco2)nc1N,-3.7,–
CCOc1ccccc1NC(=O)C1CCCN(S(=O)(=O)c2cn(C)cn2)C1 (centres undefined),-6.57,–
COc1ccc(OCCCON2C(=O)c3ccccc3C2=O)cc1,-0.348,–
CC(Sc1nc2ccccc2c(=O)n1Cc1ccco1)C(=O)c1ccccc1 (centres undefined),-5.11,–
C=CCN(CC=C)C(=O)COC(=O)c1n[nH]c2ccccc12,2.16,–
CCOC(=O)/C(C#N)=C/c1ccc(N2CCN(Cc3ccccc3)CC2)cc1,–,20.6 µM (active)
